The full list was thinned out, with hits kept by preference.
ST2 inh = IL1RL1 inhibition; Q01638; AlphaLISA ST2-Fc/biotin-IL-33 interaction, 1 h; inhibition, % for hits at 17 µM; 78,000 tested, 2.3% active; AID 1259354; in the data active = inhibition above about 30%
Target sequence (Q01638 whole entry, looked up): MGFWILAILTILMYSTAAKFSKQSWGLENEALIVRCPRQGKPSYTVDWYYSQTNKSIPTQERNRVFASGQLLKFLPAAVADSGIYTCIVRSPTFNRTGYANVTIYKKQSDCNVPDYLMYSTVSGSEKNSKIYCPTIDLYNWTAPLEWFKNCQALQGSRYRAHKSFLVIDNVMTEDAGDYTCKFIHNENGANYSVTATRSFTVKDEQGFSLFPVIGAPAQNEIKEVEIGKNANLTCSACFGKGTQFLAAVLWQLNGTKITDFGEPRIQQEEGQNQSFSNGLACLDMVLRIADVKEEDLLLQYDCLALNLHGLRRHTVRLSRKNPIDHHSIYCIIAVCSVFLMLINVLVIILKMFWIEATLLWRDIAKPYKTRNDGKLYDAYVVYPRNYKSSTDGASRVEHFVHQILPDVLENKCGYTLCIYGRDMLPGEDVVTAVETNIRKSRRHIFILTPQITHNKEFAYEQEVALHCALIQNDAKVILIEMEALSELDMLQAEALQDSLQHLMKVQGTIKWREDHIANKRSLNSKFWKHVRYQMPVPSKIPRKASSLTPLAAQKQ
Large screens that a line does not name were inactive; ! = not active in a repeat.

CCOc1ccc(S(=O)(=O)NCc2nc3cccnc3n2Cc2ccccc2)cc1	none
NC(=O)c1cc2cc(Br)ccc2oc1=Nc1ccccc1	ST2 inh 33%
O=C(Nc1ccc2oc(-c3ccc(F)cc3)nc2c1)c1ccccc1	none
Cc1nc2c(-c3ccc(F)cc3)c(C)nn2c(C)c1CCC(=O)Nc1cc(F)ccc1F	none
COc1ccc2c(C)c(C(=O)O)oc2c1	none
Cc1cc(Br)ccc1NC(=O)c1cc2ccccc2o1	none
COc1ccc(N=Cc2ccc(Br)c([N+](=O)[O-])c2)cc1	ST2 inh 38%
O=c1cc(-c2ccc3c(c2)OCO3)oc2ccc(O)cc12	none
O=S(=O)(CCn1cnc(-c2ccccc2)c1-c1cnc[nH]1)N1CCCC1	none
COc1ccccc1Cc1nc(-c2ccc([N+](=O)[O-])cc2)no1	ST2 inh 30%
CCCn1ccnc1CN1CC[C@H](CO)[C@H](O)C1	none
CCCCOc1ccc(OC(=O)c2sc3ncn(CC)c(=O)c3c2C)cc1	none
Cc1ccc(NC(=O)CCCn2nc(C)c([N+](=O)[O-])c2C)cc1	none
C=C(C)COc1ccccc1C(=O)N[C@H]1COC[C@@H]1OCC	none
CC1(C)C(=O)C2(CCCCC2)C(=O)OC1c1ccc(Cl)cc1 (stereo not drawn)	none
COc1ccc(NC2CC(=O)N(c3cccc(Cl)c3)C2=O)cc1 (stereo not drawn)	none
Cc1nnsc1CNc1nc(-c2cccnc2)nc2c1cnn2C	none
O=[N+]([O-])c1cccc(-c2noc(-c3ccc(I)cc3)n2)c1	none
CCCOc1ccc2oc(=O)c3c(c2c1)CCCN3C(=O)CN1CCCCCC1	none
O=[N+]([O-])c1ccc(N2CCN(S(=O)(=O)Cc3ccccc3)CC2)cc1NCc1cccnc1	none
N#CC1CC(c2ccccc2)=NN1c1ccccc1 (stereo not drawn)	ST2 inh 96%
Cc1ccc(CN2C[C@@H]3C[C@@H](c4ccc(-n5cccn5)cc4C)N4CCC[C@@]34C2=O)o1	none
Cc1nc2ccccc2n1C(=O)c1ccccc1[N+](=O)[O-]	none
Cc1ccc2c(C)ccc(O)c2n1	ST2 inh 31.0%
Cc1c(N=Cc2ccccc2)cc([N+](=O)[O-])cc1[N+](=O)[O-]	none
CCCc1cc(C(=O)Nc2cnn(Cc3ccc(Cl)cc3Cl)c2)no1	none
Cc1ccc(C(=O)N[C@@H]2C=C(C(=O)NCCC(N)=O)C[C@@H](O)[C@@H]2O)cc1	none
COc1ccc(-c2csc(/C(C#N)=C/c3ccccc3OC)n2)cc1	ST2 inh 40%
Cc1c(N=Cc2cc([N+](=O)[O-])ccc2O)c(=O)n(-c2ccccc2)n1C	none
CCOC(=O)C1=C(N)OC2=C(C(=O)CC(c3ccccc3)C2)C1c1ccccc1 (stereo not drawn)	none
CCOC(=O)c1c(-c2ccccc2)oc2ccc(OC)cc12	none
O=C(CCCn1c(=O)c2sccc2n(Cc2ccc(F)cc2)c1=O)NCc1ccco1	ST2 inh 30%!
COc1ccc2c(c1)sc(=NC(=O)c1ccc(S(=O)(=O)N3CCCC(C)C3)cc1)n2C (stereo not drawn)	none
CCN(CC)CC(=O)Nc1c(C(=O)c2ccccc2)oc2ccccc12	ST2 inh 43%
COc1ccc(F)c(-c2nc(CN(C)Cc3cnc(N)nc3)c(C)o2)c1	none
O=C(CCC(F)(F)F)N1CCc2onc(-c3ccc(F)c(F)c3)c2C1	none
COc1ccc(OC)c(S(=O)(=O)N2CCN(c3cc(-c4ccccc4C)ncn3)CC2)c1	none
CC1=C(C(=O)OC2CCCCC2)C(c2cccc(F)c2)n2ncnc2N1 (stereo not drawn)	none
CC1=NN(c2ccc(Br)cc2)C(=O)/C1=C/c1ccc(-c2ccc3c(c2)C(=O)OC3)o1	none
CCCN1CCN(CCCNC(=O)c2cn(C)c(=O)c3c2c2ccccc2n3C)CC1	none
CSc1cccc(CN2CCC(n3cc(CC(C)O)nn3)CC2)c1 (stereo not drawn)	none
CC(C)Sc1oc(-c2cccs2)nc1S(=O)(=O)c1ccccc1	none
COc1cccc(-c2ccccc2NC(=O)C2CCN(Cc3ccc4nonc4c3)CC2)c1	none
O=C(Nc1ccccc1C(=O)O)c1ccc2c(c1)C(=O)N(c1ccccn1)C2=O	none
O=C(c1nn2cc(Br)cnc2c1Br)N1CCOCC1	none
Cc1ccc(/C=c2\sc3nc(-c4ccc(OC(C)C)cc4)nn3c2=O)o1	none
CCN1CCN(Cc2c(C)[nH]c3c(C)cc(C)cc3c2=O)CC1	none
O=C(O)CCC(=O)N[C@H]1CCN2C(=O)c3cc(-c4ccccc4F)ccc3NC(=O)[C@H]12	none
COc1cc(-c2cc(=O)c3ccccc3o2)ccc1O	none
O=C(Nc1ccccc1C(=O)O)c1ccc(S(=O)(=O)N2CCCCC2)cc1	none
CC1CCCN(C(=O)CCS(=O)(=O)c2cccc3nsnc23)C1 (stereo not drawn)	none
O=C(c1c(F)cccc1F)N1CCN=C1SCc1cccnc1	none
CC(C)(C)n1cnc2cc(NCc3ccncc3)ccc21	none
COc1ccc(NCC(O)Cn2c(C)c(C)c3ccccc32)cc1 (stereo not drawn)	ST2 inh 32%
COc1ccc(/C=c2/sc3nc4cc(C)c(C)cc4n3c2=O)cc1OC	none
COc1ccc2nc3sc(C(=O)NCc4ccccc4OC)cc3cc2c1	none
Oc1oc(-c2ccc(Br)cc2)nc1C=Nc1ccc(Cl)cn1	ST2 inh 42%
CCOc1ccc(C2=C/C(=C\c3cccs3)C(=O)O2)cc1	ST2 inh 31%
CN1CCc2c(cc(O)c(O)c2Cl)C(c2cccc(Cl)c2)C1 (stereo not drawn)	ST2 inh 39.0%
COCCCN1C(=O)[C@@H]2[C@H](C1=O)[C@@H]1C=C[C@H]2C1	none
CC(C)c1cc(NCc2cccnc2N2CCCC(O)C2)nc(C(F)(F)F)n1 (stereo not drawn)	none
CCOC(=O)c1c(C)oc2cc(Br)c(OC(=O)c3ccccc3)cc12	none
CCOC(=O)c1sc(=Nc2ccc(C)cc2)n(CCN2CCOCC2)c1C	none
COCCCNC(=O)c1cc2cc3cc(OC)ccc3nc2s1	none
COc1cc(/C=C(\C#N)c2nc3ccc(C)cc3[nH]2)cc(OC)c1O	ST2 inh 34%
Cc1ccc(NC(=O)c2cccc(S(=O)(=O)N3CCCCC3)c2)cc1	none
O=C(O)CCC(=O)N1CC[C@H](c2nc3ccccc3s2)C1	none
Cc1ccc(C(=O)NCC2CCN(C)C2)c2ccccc12 (stereo not drawn)	none
COc1ccc(C2CC(c3cccs3)=NN2C(C)=O)cc1 (stereo not drawn)	none
COc1ccc(Cl)cc1/C=C1\C(=O)Nc2ccc(Br)cc21	ST2 inh 35.0%
COc1ccc2oc(=Nc3ccc(-c4ccccc4)cc3)c(C(N)=O)cc2c1	none
Cc1nn(CCNC(=O)CN2CCOC2=O)c(C)c1Cl	none
CCOc1ccc(C2=C/C(=C/c3ccccc3OC)C(=O)O2)cc1	ST2 inh 46%
COc1ccc(Cl)cc1C(=O)Nc1ccc(Nc2nc(C)cc(N(C)C)n2)cc1	ST2 inh 33.0%
O=C(Nc1nc(-c2cc3ccccc3oc2=O)cs1)c1ccccc1Br	none
OCCN(Cc1ccccc1)Cc1cccs1	none
CCn1cnc2cc(NCc3ccc(N(C)C)cc3)ccc21	ST2 inh 52%!
Cc1ccccc1OCCCCN1CCCCC1	none
Cc1nc([N+](=O)[O-])cn1CC(=O)c1ccccc1	none

Source: PubChem
